The campaign covered roughly 16,000 compounds. About 4,000 (25%) were called active. Roughly 26% stayed inconclusive and do not appear here. These entries were drawn from the full list. Values without a mark were called inactive. Calls follow the shape of the dose curve; as a rule, active = well fitted curve in the direction sought with a large enough effect; inconclusive = small, poorly fitted or top-dose-only effect, or effect the other way; inactive = no such curve, though single readings can be large or run the other way.
% is scaled to controls: 0 for no effect and ±100 for the full control effect.

Sequence of Cytochrome P450 2C9 (Homo sapiens) (P11712 whole entry, looked up): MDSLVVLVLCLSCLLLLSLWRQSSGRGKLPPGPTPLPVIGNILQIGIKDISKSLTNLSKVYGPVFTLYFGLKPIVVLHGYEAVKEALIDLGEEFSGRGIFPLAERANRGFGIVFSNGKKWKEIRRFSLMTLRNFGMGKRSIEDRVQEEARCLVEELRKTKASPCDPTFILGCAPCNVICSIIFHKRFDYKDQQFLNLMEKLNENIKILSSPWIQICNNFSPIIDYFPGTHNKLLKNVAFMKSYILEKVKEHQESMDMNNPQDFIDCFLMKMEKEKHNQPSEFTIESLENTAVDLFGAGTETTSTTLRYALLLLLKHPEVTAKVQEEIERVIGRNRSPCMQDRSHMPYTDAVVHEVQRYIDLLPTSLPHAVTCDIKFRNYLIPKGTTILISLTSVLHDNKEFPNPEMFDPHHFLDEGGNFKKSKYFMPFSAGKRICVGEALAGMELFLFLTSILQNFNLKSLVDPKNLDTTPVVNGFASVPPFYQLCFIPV

This test concerns the target Cytochrome P450 2C9 (Homo sapiens) (UniProt P11712). The experiment in a line: Cytochrome panel assay with activity outcomes. To be noted: recombinant CYP, pro-luciferin dealkylation, luminescence, p450-cyp2c9; series mostly up to 57.1 µM; activity, negative = inhibition: at the top concentration.
`CCc1ccc(/C=C\C(=O)N2CCc3ccccc3C2)cc1`: the AC50 was 22.4 µM (active).

As for `Cc1nnc(S(=O)(=O)c2ccc(N=Nc3c(N)nc(N)nc3N)cc2)s1`, the “activity, negative = inhibition” value is -2.75% [at 11.4 µM].

Take `COc1ccc(NC(=O)CN(C)S(=O)(=O)c2ccc(Cl)cc2)c([N+](=O)[O-])c1`: the “activity, negative = inhibition” value was -0.31%.

As to `CC(=O)OC[C@@H]1O[C@H](C/C=N\OC[C@@H](O)COCc2ccco2)C=C[C@@H]1OC(C)=O`, the activity, negative = inhibition was 24.5% [at 11.4 µM].

Consider `CCOc1c(OC(C)=O)ccc(/C=C2\N=C(SCC)SC2=O)c1[N+](=O)[O-]`, for which the AC50 was 5.62 µM (active).

Turning to `Cc1cc(C)cc(-n2c(O)c(C=NC3CCS(=O)(=O)C3)c3ccccc3c2=O)c1` (configuration not stated), the AC50 was 4.47 µM (active).

Take `Cn1c(=O)[nH]c2ncn(C)c2c1=O`: the “activity, negative = inhibition” value is 4.36%.

Take `COC(=O)N1CCC2(CC1)CCN(c1ccccn1)CC2`: the “activity, negative = inhibition” value is -3.68%.

For the molecule `NC(N)=NNC(=O)C(=O)O`, the activity, negative = inhibition was -4.6% [at 11.4 µM].

As for `COc1ccccc1-c1cc(C(F)(F)F)nc(S(=O)(=O)CCCC(=O)NC(C)C)n1`, the “activity, negative = inhibition” value is 20.8%.

As to `O=C(O)c1cc(-c2ccncc2)nc2ccccc12`, the “activity, negative = inhibition” value was -29.2% [at 11.4 µM].

Consider `COC(=O)C1=C(C)NC(C)=C([N+](=O)[O-])[C@@H]1c1ccccc1C(F)(F)F`, for which the AC50 is 0.158 µM (active).

Regarding `O=C(Nc1ccccc1)N1CCSc2cc(Cl)ccc21`, the AC50 is 2.24 µM (active).

As to `Cc1cc(C(=O)CSc2nnc(-c3ccccc3)o2)c(C)n1CC1COc2ccccc2O1` (configuration not stated), the AC50 is 3.55 µM (active).

With `Cc1ccc(C)c(/C(=N\N=C(N)N)C2CC2)c1`, the activity, negative = inhibition is -5.2% [at 11.4 µM].

For `O=C(Nc1ccc(Cl)cc1)OCCn1nnnc1C(c1ccccc1Cl)N1CCOCC1` (configuration not stated), the AC50 was 4.47 µM (active).

Turning to `Cc1cccn2c(=O)c(C=NCc3ccco3)c(Nc3ccc(SC(F)F)cc3)nc12`, the “activity, negative = inhibition” value was -27.9%.

As to `Cn1c(=O)c2[nH]c(CCCCc3nc4ccccc4[nH]3)nc2n(C)c1=O`, the activity, negative = inhibition is 2.16% [at 11.4 µM].

On to `Cn1c(=O)cc(OCCCC(=O)N2CCN(c3ccccc3)CC2)c2ccccc21`, for which the AC50 is 2.51 µM (active).

As for `COc1ccc(NC(=O)C(c2ccc(OC)cc2)N(C)C(=O)CNC(C)=O)cc1` (configuration not stated), the “activity, negative = inhibition” value was -6.03%.

On to `O=C(NCCNc1ccc([N+](=O)[O-])cc1)c1ccccc1Br`, for which the AC50 is 14.1 µM (active).

As for `O=C(Nc1cccc(F)c1)N1CC[C@@]2(CCCNC2)C1`, the “activity, negative = inhibition” value is 2.75%.

Consider `S=c1[nH]nc(CCc2ccccc2)n1Cc1ccccc1`, for which the AC50 is 7.94 µM (active).

With `CC(=O)NNc1cccc(Cl)n1`, the “activity, negative = inhibition” value was -15.4%.

As to `O=C(O)/C(=C\c1ccccc1)c1ccccc1`, the activity, negative = inhibition is -20.6% [at 11.4 µM].

For `CNc1ncnc2c1ncn2[C@@H]1O[C@@H](CO)[C@H](O)[C@@H]1O`, the “activity, negative = inhibition” value is -1.43%.

Take `O=C(Nc1ccc(C(=O)Nc2ccc(C(=O)Nc3ccc(S(=O)(=O)O)c4cc(S(=O)(=O)O)cc(S(=O)(=O)O)c34)cc2)cc1)Nc1ccc(C(=O)Nc2ccc(C(=O)Nc3ccc(S(=O)(=O)O)c4cc(S(=O)(=O)O)cc(S(=O)(=O)O)c34)cc2)cc1`: the “activity, negative = inhibition” value is -1.99%.

As to `COc1ccc(NC(=O)CSc2nnc(Cc3cccn3C)n2CCc2ccccc2)c(OC)c1`, the AC50 was 11.2 µM (active).

`O=C1CC(SC(=Nc2ccccc2)Nc2ccccc2)C(=O)N1c1cccc(Cl)c1` (configuration not stated): the AC50 was 3.55 µM (active).

In the case of `CCOC(=O)c1ccc(N/C=C/C(=O)c2ccc(OC)cc2)cc1`, the “activity, negative = inhibition” value is 13.1%.

Turning to `CS(=O)(=O)Nc1cccc(-c2nc(Nc3ccccc3)c3ccccc3n2)c1`, the activity, negative = inhibition is -28.2% [at 2.29 µM].

Take `CO[C@]1(NC(=O)C2SC(=C(C(N)=O)C(=O)O)S2)C(=O)N2C(C(=O)O)=C(CSc3nnnn3C)CS[C@H]21` (some centres not stated): the activity, negative = inhibition was 20.1% [at 25.6 µM].

For `CCC/C=C(\CCC)C(NS(=O)(=O)c1ccc(C(F)(F)F)cc1)c1ccc(-c2ccccc2)cc1` (configuration not stated), the “activity, negative = inhibition” value was -29.2%.

For `O/N=C/c1ccccc1OCc1ccc(Cl)cc1`, the AC50 was 4.47 µM (active).

For `O=C(c1cc(C(F)(F)F)cc(C(F)(F)F)c1)N1CCC[C@@]2(CCN(Cc3nccs3)C2)C1`, the “activity, negative = inhibition” value is -1.58%.

For the molecule `Fc1ccc(CSc2nnc(-c3cc4c(s3)-c3ccccc3CC4)o2)cc1`, the AC50 was 3.16 µM (active).

Regarding `CC[C@@H]1CN2CCc3cc(OC)c(OC)cc3[C@H]2C[C@@H]1C[C@@H]1NCCc2cc(OC)c(OC)cc21`, the “activity, negative = inhibition” value was 8.9%.

On to `CCC(=O)OCc1c(C(F)(F)F)nn(C)c1Sc1ccc(F)cc1`, for which the AC50 was 10 µM (active).

For `C/C(CCN1CCc2nc(-c3ccccc3)c(-c3ccccc3)cc2C1)=N\OC[C@@H](C)[C@H](OCc1ccccc1)C(C)C`, the activity, negative = inhibition is -9.58% [at 11.4 µM].

As to `Cn1c(=S)c2[nH]c(SCCN3C(=O)c4ccccc4C3=O)nc2n(C)c1=O`, the activity, negative = inhibition was -3.8% [at 11.4 µM].

`COC(=O)c1ccccc1-c1ccc(/C=C2\C(=O)N(c3ccccc3)N=C2c2ccccc2)o1`: the AC50 is 5.62 µM (active).

As to `CO[C@@H]1/C=C\O[C@]2(C)Oc3c(C)c(O)c4c(O)c(cc(O)c4c3C2=O)NC(=O)/C(C)=C\C=C/[C@H](C)[C@@H](O)[C@H](C)[C@H](O)[C@H](C)[C@H](OC(C)=O)[C@@H]1C`, the activity, negative = inhibition is -6.49% [at 11.4 µM].

For the molecule `O=C(CSc1nnc(-c2ccncc2)n1Cc1ccccc1)Nc1nccs1`, the AC50 is 10 µM (active).

With `COc1ccc(CNC(C)(C)C)cc1Cl`, the “activity, negative = inhibition” value was 0.0327%.

`COc1ccc(C(=O)NNC(=S)NC(=O)c2ccco2)cc1`: the AC50 is 7.08 µM (active).

With `Cc1[nH]nc(Nc2ccccc2)c1[N+](=O)[O-]`, the AC50 is 20 µM (active).

With `Cc1c(C(=O)N/N=C/c2ccccc2)sc(=S)n1C`, the “activity, negative = inhibition” value was -34%.

For the molecule `CC(Oc1ccc(-c2ccccc2)c(F)c1)c1ccn(S(=O)(=O)c2ccc(Cl)cc2)n1` (configuration not stated), the AC50 is 7.08 µM (active).

`O=C(CCc1nc2ccccc2c(=O)[nH]1)OCC(=O)N1CCN(S(=O)(=O)c2ccccc2)CC1`: the “activity, negative = inhibition” value is 8.87%.

For the molecule `NC(N)=NC(N)=Nc1c(F)c(F)c(F)c(F)c1F`, the activity, negative = inhibition was 0.138% [at 11.4 µM].

In the case of `O=C(O)[C@@H]1CCCNC1`, the “activity, negative = inhibition” value was 16.7% [at 25.6 µM].

Regarding `Cc1nc2c(O)cccc2c(=O)[nH]1`, the AC50 was 3.98 µM (active).

For the molecule `CC(C)(C)N1C(=O)[C@H]2[C@H]3[C@H](O)[C@H](O)C/C(=N/NC(=O)OCc4ccccc4)[C@@H]3CC[C@@H]2C1=O`, the activity, negative = inhibition is 29.2% [at 11.4 µM].

`CCC(C)(C)n1nnnc1C(c1ccc(C)cc1)N1CCC(C)CC1` (configuration not stated): the AC50 was 28.2 µM (active).

With `CCCCNC(=O)CSc1nc2cc(OC)c(OC)cc2c(=O)n1Cc1ccc(OC)cc1`, the AC50 was 2.24 µM (active).

As for `COc1ccc2[nH]cc(CCNc3cc(-c4ccc(C(=O)N(C)C)cc4)ncn3)c2c1`, the “activity, negative = inhibition” value is 8.96% [at 2.29 µM].

For `CCCCC(=O)Nc1ccc(C(=O)NNC(=O)CCc2ccccc2)cc1`, the “activity, negative = inhibition” value was 7.05%.

For `CC(C)=CC(=O)Nc1nnc(C(C)C)s1`, the AC50 is 10 µM (active).

As to `Cc1cc(N2C(=O)C(O)=C(C(=O)c3ccco3)C2c2ccc(O)cc2)no1` (configuration not stated), the AC50 is 11.2 µM (active).

Turning to `CCOc1cc(/C=N/NC(=O)CNc2cccc(C)c2)ccc1OC(=O)c1ccccc1`, the AC50 is 5.01 µM (active).

As to `CC(C)OC(=O)c1cccc(C(=O)Oc2ccc(Br)cc2)n1`, the “activity, negative = inhibition” value was -23.1%.

For `CC(=O)NCCNc1ncncc1-c1ccccc1CN(C)C`, the activity, negative = inhibition was 4.96% [at 2.29 µM].

The values above are taken from PubChem BioAssay AID1851 (National Center for Advancing Translational Sciences (NCATS), 2009).
